Test results as given in PubChem BioAssay (Tox21).
Records with an inconclusive call do not appear. Calls of active or inactive are those of the source. Unless noted, calls come from the whole dose curve.

Assays:
[1] = Nuclear factor erythroid 2-related factor 2/antioxidant responsive element (Nrf2/ARE) small molecule agonists: qHTS cell viability counter screen in human keratinocytes (AID 1919968; active = well fitted curve in the direction sought with a large enough effect in the repeat runs; an effect the other way counts as inactive or inconclusive; note: nearly all actives have a fitted effect of over 55% in size)
Outline: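 Fluorescence read-out from CellTiter-Fluor after 1 h at 37 C. Wells held HaCaT-derived ARE-luciferase reporter cells (1,500/well) treated 23 h with DMSO-dissolved compounds. Run in the same wells as the luciferase agonist read.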

[2] = Nuclear factor erythroid 2-related factor 2/antioxidant responsive element (Nrf2/ARE) small molecule agonists: luciferase reporter gene qHTS assay in human keratinocytes (AID 1919969); note: nearly all actives have a fitted effect of over 35% in size
[3] = target: Gonadotropin-releasing hormone receptor (Homo sapiens) (UniProt P30968); experiment: Human gonadotropin-releasing hormone receptor (GnRHR) small molecule agonists, calcium flux assay in GnRHR-HEK293 cells (AID 1920063); note: nearly all actives have a fitted effect of over 35% in size
Outline: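 Calcium-dye fluorescence, Ex/Em=480/540, recorded every 1 sec over 3 min after compound addition to GnRHR-HEK293 cells. Cells had been seeded 18 hours earlier and dye-loaded for 1 hour at 37 C. Fifteen concentrations, triplicates.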

[4] = target: KiSS-1 receptor (Homo sapiens) (UniProt Q969F8); experiment: Human kisspeptin (KISS1R) small molecule agonists, calcium flux assay in KISS1R-HEK293 cells (AID 1920064; active = well fitted curve in the direction sought with a large enough effect in the repeat runs; an effect the other way counts as inactive or inconclusive)
Outline: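 Calcium flux read-out: kinetic fluorescence at Ex/Em=480/540, 1 s intervals over 3 min, after pin-tool compound addition to dye-loaded KISS1R-HEK293 cells. Fifteen concentrations, triplicates.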

[5] = G protein-coupled receptor (GPCR) small molecule agonists, calcium flux assay: HEK293 wild type cell line counter screen (AID 1920065)
Outline: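 Agonist mode; 18 h seeding at 37 C, 1 h dye load at 37 C; compounds pinned from DMSO, ATP as positive control; kinetic fluorescence 480/540 nm, 3 min, 1 s reads; 15 concentrations, triplicate.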

[6] = p53 small molecule agonists, cell-based qHTS assay with human liver microsomes: qHTS cell viability counter screen (AID 1963579); note: nearly all actives have a fitted effect of over 45% in size
Outline: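 Seed p53RE-bla cells at 4,000 per well; incubate 5 h at 37 C; add compound, human liver microsomes and NADPH; incubate 16 h at 37 C; add CellTiter-Glo; after 30 min at room temperature, read luminescence.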

[7] = p53 small molecule agonists, cell-based qHTS assay with rat liver microsomes: qHTS cell viability counter screen (AID 1963580); note: nearly all actives have a fitted effect of over 45% in size
Outline: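 Cytotoxicity counter screen: intracellular ATP read by CellTiter-Glo luminescence in the p53 reporter wells. HCT-116 p53RE-bla cells were treated for 16 h at 37 C alongside rat liver microsomes and NADPH, each 0.5 mg/mL final.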

[8] = target: 5-hydroxytryptamine receptor 2A (Homo sapiens) (UniProt P28223); experiment: 5-hydroxytryptamine receptor 2A (HTR2A) small molecule antagonists, cell-based qHTS assay (AID 1963586); note: nearly all actives have a fitted effect of over 45% in size
Outline: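 CHO cells stably expressing human HTR2A were plated for 18 h at 37 C, then loaded with calcium dye for 1 h. Compounds were preincubated 5 min at room temperature before DOI (4 nM solution) was added. Kinetic fluorescence was read for 3 min.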

[9] = target: 5-hydroxytryptamine receptor 2A (Homo sapiens) (UniProt P28223); experiment: 5-hydroxytryptamine receptor 2A (HTR2A) small molecule agonists, cell-based qHTS assay (AID 1963587); note: nearly all actives have a fitted effect of over 30% in size
Outline: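 Kinetic calcium-flux fluorescence (2 min, 1 sec intervals) after compound addition in agonist mode. HTR2A-CHO cells were cultured 18 h, then dye-loaded 1 h at 37 C.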

[10] = target: Muscarinic acetylcholine receptor M1 (Homo sapiens) (UniProt P11229); experiment: Cholinergic receptor muscarinic 1 (CHRM1) small molecule antagonists, cell-based qHTS assay (AID 1963588); note: nearly all actives have a fitted effect of over 40% in size
Outline: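 Compounds were tested at 15 concentrations in three independent runs. Dye-loaded CHRM1-CHO cells were exposed 5 min at room temperature before stimulation by acetylcholine added at 50nM. Intracellular calcium was read kinetically on FDSS for 3 min.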

[11] = target: Muscarinic acetylcholine receptor M1 (Homo sapiens) (UniProt P11229); experiment: Cholinergic receptor muscarinic 1 (CHRM1) small molecule agonists, cell-based qHTS assay (AID 1963589); note: nearly all actives have a fitted effect of over 35% in size
Outline: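 Calcium flux read-out: kinetic fluorescence at 1 sec intervals after pin-tool compound addition to dye-loaded CHRM1-CHO cells (human M1). Agonist mode; 15 concentrations tested in triplicate independent runs.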

[12] = cAMP Responsive Elements (CRE) small molecule agonists, cell-based qHTS assay (AID 1963590)
Outline: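 Beta-lactamase reporter readout: LiveBLAzer B/G FRET substrate, 2 h at room temperature, added after 3 h compound treatment of CRE-bla HEK 293T cells at 37 C/5% CO2.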

[13] = cAMP Responsive Elements (CRE) small molecule antagonists, cell-based qHTS assay (AID 1963591; active = well fitted inhibition curve with a large enough effect in the signal ratio in the repeat runs, not every such curve was filed as active; the % refers to the signal ratio)
Outline: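 HEK293T CRE-bla; 18 h preincubation; compound pin-transfer; NKH477 0.25 uM final, 3 h, 37 C; LiveBLAzer FRET substrate 2 h RT.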

[14] = target: Beta-2 adrenergic receptor (Homo sapiens) (UniProt P07550); experiment: Adrenergic beta2 receptor (ADRB2) small molecule antagonists, cell-based qHTS assay (AID 1963592); note: series mostly up to about 92 µM; nearly all actives have a fitted effect of over 50% in size
Outline: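 Assay format: CHO-ADRB2 cells, 18-20hr seeding at 37C/5% CO2, then compound plus 1nM isoproterenol agonist mix for 0.5hr RT. Homogeneous time-resolved fluorescence cAMP detection after 1hr, expressed as 665/615 nm ratio.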

[15] = target: Beta-2 adrenergic receptor (Homo sapiens) (UniProt P07550); experiment: Adrenergic beta2 receptor (ADRB2) small molecule agonists, cell-based qHTS assay (AID 1963593);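 note: CHO cells stably overexpressing human ADRB2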
Outline: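 CHO cells stably over-expressing ADRB2 were plated overnight at 37C, then dosed with compounds plus a stimulation mix containing 100uM IBMX and 25uM Ro-20-1724 for 0.5hr at room temperature. cAMP was measured by HTRF competition, 1hr.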

[16] = target: D(2) dopamine receptor (Homo sapiens) (UniProt P14416); experiment: Dopamine D2 receptor (DRD2) small molecule agonists, cell-based qHTS assay (AID 1963594); note: nearly all actives have a fitted effect of over 35% in size
Outline: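 cAMP accumulation in DRD2-HEK293 cells measured by HTRF after 1 h detection; compounds added 10 min before NKH477 (200nM […]) forskolin-analogue stimulation, 30 min at room temperature, with Ro20-1724 present at 0.1 mM final.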

[17] = target: D(2) dopamine receptor (Homo sapiens) (UniProt P14416); experiment: Dopamine D2 receptor (DRD2) small molecule antagonists, cell-based qHTS assay (AID 1963595; active = well fitted inhibition curve with a large enough effect in the signal ratio in the repeat runs, with a control signal flat; the % refers to the signal ratio)
Outline: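 HEK293 cells stably expressing DRD2, preincubated with 0.1 mM Ro20-1724 and compounds 10 min, were stimulated with 200 nM NKH477 plus 12 nM quinpirole for 30 min at room temperature; cAMP measured by HTRF (665/620 nm).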

[18] = p53 small molecule agonists, cell-based qHTS assay with human liver microsomes (AID 1963577)
Outline: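 Cells carrying a p53-responsive bla reporter were rested 5 h (37 C, 5% CO2) before compound transfer. Human liver microsomes plus NADPH, 0.5 mg/mL final apiece, supplied metabolism during the 16 h 37 C exposure.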

[19] = p53 small molecule agonists, cell-based qHTS assay with rat liver microsomes (AID 1963578)
Outline: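 Fluorescence from a beta-lactamase reporter under a p53 response element was measured after cells had been incubated 16 h at 37 C with test compound and rat liver microsomes plus NADPH (0.5 mg/mL final each).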

[20] = p53 small molecule agonists, cell-based qHTS assay: qHTS cell viability counter screen (AID 1963581); note: nearly all actives have a fitted effect of over 45% in size
Outline: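 Cytotoxicity read-out: ATP-based luminescence (CellTiter-Glo, 30 min RT) measured in the same wells as the p53 reporter assay, HCT-116 p53RE-bla cells, 16 h compound exposure at 37 C.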
% is set by controls: 0 for no effect and ±100 for the full control effect.

Sequence of Muscarinic acetylcholine receptor M1 (Homo sapiens) (P11229 whole entry, looked up): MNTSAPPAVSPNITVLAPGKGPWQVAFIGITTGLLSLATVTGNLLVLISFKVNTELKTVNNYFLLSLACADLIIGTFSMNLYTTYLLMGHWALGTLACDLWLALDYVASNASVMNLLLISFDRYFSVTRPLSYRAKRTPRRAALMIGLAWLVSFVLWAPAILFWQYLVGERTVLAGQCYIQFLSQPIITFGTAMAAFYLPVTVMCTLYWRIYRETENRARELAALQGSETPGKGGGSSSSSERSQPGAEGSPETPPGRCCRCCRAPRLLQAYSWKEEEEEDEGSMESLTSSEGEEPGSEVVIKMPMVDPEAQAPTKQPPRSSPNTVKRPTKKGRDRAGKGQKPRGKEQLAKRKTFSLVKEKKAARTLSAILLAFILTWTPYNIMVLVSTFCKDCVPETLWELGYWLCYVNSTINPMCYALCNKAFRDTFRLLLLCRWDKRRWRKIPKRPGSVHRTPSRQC
Sequence of 5-hydroxytryptamine receptor 2A (Homo sapiens) (P28223 whole entry, looked up): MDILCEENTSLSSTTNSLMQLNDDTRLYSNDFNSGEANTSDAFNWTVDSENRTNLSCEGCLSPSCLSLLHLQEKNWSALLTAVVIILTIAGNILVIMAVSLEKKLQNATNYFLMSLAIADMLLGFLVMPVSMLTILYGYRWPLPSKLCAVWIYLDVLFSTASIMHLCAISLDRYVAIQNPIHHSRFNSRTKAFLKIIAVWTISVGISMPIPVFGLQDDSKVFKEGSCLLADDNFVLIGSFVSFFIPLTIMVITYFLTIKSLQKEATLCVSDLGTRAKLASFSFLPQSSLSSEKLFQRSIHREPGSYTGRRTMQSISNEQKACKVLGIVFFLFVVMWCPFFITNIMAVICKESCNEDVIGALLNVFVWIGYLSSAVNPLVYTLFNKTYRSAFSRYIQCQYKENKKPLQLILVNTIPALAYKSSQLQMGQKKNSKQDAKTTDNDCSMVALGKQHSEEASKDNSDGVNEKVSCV
Sequence of Beta-2 adrenergic receptor (Homo sapiens) (P07550 whole entry, looked up): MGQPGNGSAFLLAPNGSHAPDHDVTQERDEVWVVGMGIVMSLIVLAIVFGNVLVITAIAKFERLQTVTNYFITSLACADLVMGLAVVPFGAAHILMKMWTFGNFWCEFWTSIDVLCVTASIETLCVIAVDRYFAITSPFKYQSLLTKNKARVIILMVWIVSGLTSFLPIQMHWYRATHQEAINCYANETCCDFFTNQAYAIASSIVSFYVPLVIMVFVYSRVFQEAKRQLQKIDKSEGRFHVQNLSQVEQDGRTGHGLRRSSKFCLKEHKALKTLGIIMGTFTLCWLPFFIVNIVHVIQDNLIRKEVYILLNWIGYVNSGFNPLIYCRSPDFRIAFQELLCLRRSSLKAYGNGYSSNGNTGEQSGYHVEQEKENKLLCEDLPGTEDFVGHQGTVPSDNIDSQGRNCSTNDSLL
Sequence of KiSS-1 receptor (Homo sapiens) (Q969F8 whole entry, looked up): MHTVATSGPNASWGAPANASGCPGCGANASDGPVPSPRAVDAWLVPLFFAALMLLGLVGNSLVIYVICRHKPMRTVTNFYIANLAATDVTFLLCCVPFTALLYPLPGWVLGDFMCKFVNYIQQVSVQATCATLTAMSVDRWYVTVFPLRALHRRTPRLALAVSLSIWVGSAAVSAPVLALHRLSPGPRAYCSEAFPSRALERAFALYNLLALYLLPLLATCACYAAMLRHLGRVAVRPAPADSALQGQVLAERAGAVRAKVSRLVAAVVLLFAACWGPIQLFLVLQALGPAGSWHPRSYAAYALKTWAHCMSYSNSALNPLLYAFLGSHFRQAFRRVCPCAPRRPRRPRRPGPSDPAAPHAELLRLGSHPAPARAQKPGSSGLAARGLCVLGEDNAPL
Sequence of D(2) dopamine receptor (Homo sapiens) (P14416 whole entry, looked up): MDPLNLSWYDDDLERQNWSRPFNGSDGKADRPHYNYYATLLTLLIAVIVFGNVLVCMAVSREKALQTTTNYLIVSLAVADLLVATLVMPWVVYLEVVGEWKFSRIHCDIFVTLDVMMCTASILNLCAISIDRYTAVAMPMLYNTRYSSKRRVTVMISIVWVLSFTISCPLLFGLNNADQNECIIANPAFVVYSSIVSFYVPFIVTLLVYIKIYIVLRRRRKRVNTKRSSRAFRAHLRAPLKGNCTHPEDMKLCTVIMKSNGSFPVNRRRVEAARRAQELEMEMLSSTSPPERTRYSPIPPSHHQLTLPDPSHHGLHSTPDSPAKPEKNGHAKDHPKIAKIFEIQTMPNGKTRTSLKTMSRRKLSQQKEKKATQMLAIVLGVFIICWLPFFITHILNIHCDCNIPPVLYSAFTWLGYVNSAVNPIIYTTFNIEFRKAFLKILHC
Sequence of Gonadotropin-releasing hormone receptor (Homo sapiens) (P30968 whole entry, looked up): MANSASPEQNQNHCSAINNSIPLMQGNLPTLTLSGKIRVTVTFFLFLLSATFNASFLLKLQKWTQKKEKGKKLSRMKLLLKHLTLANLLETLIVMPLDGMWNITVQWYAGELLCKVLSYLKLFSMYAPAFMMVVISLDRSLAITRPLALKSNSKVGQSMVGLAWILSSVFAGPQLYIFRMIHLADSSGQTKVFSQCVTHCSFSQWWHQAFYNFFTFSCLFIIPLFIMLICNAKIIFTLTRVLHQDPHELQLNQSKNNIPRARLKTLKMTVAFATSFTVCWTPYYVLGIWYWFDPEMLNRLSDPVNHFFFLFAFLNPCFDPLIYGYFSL

Cc1ccc(N)c([N+](=O)[O-])c1
inactive: Potency [1] | Potency [2] | Potency [3] | Potency [4] | Potency [5] | Potency [6] | Potency [7] | Potency [8] | Potency [9] | Potency [10] | Potency [11] | Potency [12] | Potency [13] | Potency [14] | Potency [15] | Potency [16] | Potency [17]

CCc1cccc(CC)c1N
inactive: Potency [1] | Potency [2] | Potency [3] | Potency [5] | Potency [18] | Potency [19] | Potency [6] | Potency [7] | Potency [20] | Potency [8] | Potency [9] | Potency [10] | Potency [11] | Potency [12] | Potency [13] | Potency [14] | Potency [15] | Potency [16] | Potency [17]

CCC[C@H](N[C@@H](C)C(=O)N1[C@H](C(=O)O)C[C@@H]2CCCC[C@@H]21)C(=O)OCC
inactive: Potency [1] | Potency [2] | Potency [3] | Potency [5] | Potency [18] | Potency [19] | activity change, negative = cytotoxicity [6] -3.18% [at 13.5 µM] | Potency [7] | Potency [20] | Potency [8] | Potency [10] | Potency [11] | Potency [12] | Potency [13] | Potency [15] | Potency [16] | Potency [17]

CC/C(C)=N/O
inactive: Potency [1] | Potency [2] | Potency [3] | Potency [4] | Potency [18] | Potency [19] | Potency [6] | Potency [7] | Potency [20] | Potency [8] | Potency [9] | Potency [10] | Potency [11] | Potency [12] | Potency [13] | Potency [14] | Potency [15] | Potency [16] | Potency [17]

Clc1ccc(Cl)c(Cl)c1Cl
inactive: Potency [1] | Potency [2] | Potency [3] | Potency [4] | Potency [18] | Potency [6] | Potency [7] | Potency [20] | Potency [8] | Potency [9] | Potency [10] | Potency [11] | Potency [12] | Potency [13] | Potency [16] | Potency [17]

CC(=O)OCc1ccc2c(c1)OCO2
inactive: Potency [1] | Potency [2] | Potency [3] | Potency [4] | Potency [18] | Potency [19] | Potency [6] | Potency [7] | Potency [8] | Potency [9] | Potency [10] | Potency [11] | Potency [12] | Potency [13] | Potency [14] | Potency [15] | Potency [17]

Cc1cccc(C)c1
inactive: Potency [1] | Potency [2] | Potency [3] | Potency [4] | Potency [6] | Potency [7] | Potency [20] | Potency [8] | Potency [9] | Potency [10] | Potency [11] | Potency [12] | Potency [13] | Potency [14] | Potency [15] | Potency [16] | Potency [17]

CCc1ccccc1CC
inactive: Potency [1] | Potency [2] | Potency [3] | Potency [4] | Potency [18] | Potency [19] | Potency [6] | Potency [7] | Potency [20] | Potency [8] | Potency [9] | Potency [10] | Potency [11] | Potency [12] | activity change, negative = inhibition [13] 3.92% [at 18.9 µM] | activity change, negative = inhibition [14] -5.37% [at 19 µM] | Potency [15] | Potency [16] | Potency [17]

C=CC(=O)OCCCCCCCC(C)C
inactive: Potency [1] | Potency [2] | Potency [3] | Potency [4] | Potency [18] | Potency [19] | Potency [6] | Potency [8] | Potency [9] | Potency [10] | Potency [11] | Potency [12] | Potency [13] | Potency [14] | Potency [15] | Potency [16] | Potency [17]

CS(=O)(=O)OCCCCOS(C)(=O)=O
inactive: Potency [1] | Potency [2] | Potency [3] | Potency [5] | Potency [18] | Potency [19] | Potency [6] | Potency [7] | Potency [20] | Potency [12] | Potency [13] | Potency [14] | Potency [15] | Potency [16] | Potency [17]

CC(=O)Oc1ccc(C)cc1
inactive: Potency [1] | Potency [2] | Potency [3] | Potency [5] | Potency [18] | Potency [19] | Potency [6] | Potency [7] | Potency [20] | Potency [8] | Potency [9] | Potency [10] | Potency [11] | Potency [12] | Potency [14] | Potency [16] | Potency [17]

Cc1ccc(C)c(O)c1C
inactive: Potency [1] | Potency [2] | Potency [3] | Potency [4] | Potency [18] | Potency [19] | Potency [6] | Potency [7] | Potency [8] | Potency [9] | Potency [10] | Potency [11] | Potency [12] | Potency [13] | Potency [14] | Potency [15] | Potency [16] | Potency [17]

Cc1ncc[nH]1
inactive: Potency [1] | Potency [2] | Potency [3] | Potency [4] | Potency [18] | Potency [19] | Potency [6] | Potency [7] | Potency [20] | Potency [8] | Potency [9] | Potency [12] | Potency [13] | Potency [14] | Potency [15] | Potency [16] | Potency [17]

O=C(O)c1cccc([N+](=O)[O-])c1
inactive: Potency [1] | Potency [2] | Potency [3] | Potency [5] | Potency [18] | Potency [19] | Potency [6] | Potency [7] | Potency [20] | Potency [8] | Potency [9] | Potency [10] | Potency [12] | Potency [14] | Potency [15] | Potency [16] | Potency [17]

c1cc(-c2ccncc2)ccn1
inactive: Potency [1] | Potency [2] | Potency [3] | Potency [4] | Potency [18] | Potency [19] | Potency [7] | Potency [20] | Potency [8] | Potency [9] | Potency [10] | Potency [11] | Potency [12] | Potency [13] | Potency [14] | Potency [15] | Potency [16] | Potency [17]

Nc1ccc(Cl)cc1Cl
inactive: Potency [1] | Potency [2] | Potency [3] | Potency [4] | Potency [18] | Potency [19] | Potency [6] | Potency [7] | Potency [8] | Potency [9] | Potency [11] | Potency [12] | Potency [13] | Potency [14] | Potency [15] | Potency [16] | Potency [17]
